A selection: hits, their analogues and other compounds. The true share with any hit is near 8.3%.
FMDV inh = foot and mouth disease virus antiviral activity; hit rate 1.2% among 410,000; FMDV antiviral cell-based qHTS; AID 1159524; Potency, µM (highest dose often 57.9 µM), for inactives: top-dose activity change, negative = inhibition, actives largely listed as inhibitors; calls by dose curve; tested in HEK293T cells; note: read-out not given here; potency is the fitted concentration of half-maximal effect; nearly all actives have a fitted effect of over 45% in size
HCV inh = HCV inhibition. hit rate 3.4% among 340,000. AID 651820. Potency, µM (doses to about 41.8 µM), without a hit: top-dose activity change, negative = inhibition, actives largely listed as inhibitors. Huh7.5.1 HCVcc-Cre infection, luciferase reporter, 44 h; note: potency is the fitted concentration of half-maximal effect
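A cell-based infection assay in which seeded cells (1,000 per well) receive test compound after 4 h, are inoculated with HCVcc-Cre at approximately 0.5 moi, and are incubated 44 h before luminescence detection.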
FBPA Giardia inh = Giardia lamblia aldolase inhibition | AID 2451 | A8B2U2 | Potency, µM (doses to about 59.6 µM), for the others: top-dose activity, negative = inhibition, usual class: inhibitors | hit rate 0.71% among 290,000 | purified Giardia FBPA; note: potency is the fitted concentration of half-maximal effect; nearly all actives have a fitted effect of over 55% in size
Target sequence (A8B2U2 whole entry, looked up): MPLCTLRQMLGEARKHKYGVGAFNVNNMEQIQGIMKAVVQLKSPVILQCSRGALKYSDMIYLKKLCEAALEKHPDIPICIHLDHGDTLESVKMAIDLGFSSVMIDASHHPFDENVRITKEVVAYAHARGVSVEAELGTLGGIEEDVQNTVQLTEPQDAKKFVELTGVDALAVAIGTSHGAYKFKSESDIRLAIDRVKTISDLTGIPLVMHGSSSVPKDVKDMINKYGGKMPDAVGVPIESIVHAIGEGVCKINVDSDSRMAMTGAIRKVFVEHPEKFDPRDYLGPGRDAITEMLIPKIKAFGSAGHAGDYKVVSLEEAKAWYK
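40 nM FBPA preincubated 10 min at RT with compound (up to 57.5 uM final), then substrate plus GAPDH/TPI/NAD/arsenate coupling and diaphorase/resazurin added. Fluorescence read after 20 min at RT, 525/598 nm.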
Marburg entry inh = blocks Marburg virus binding to or entry into cells; Marburg virus pseudotyped entry inhibition, cell reporter; AID 540276; hit rate 1.8% among 300,000; Potency, µM (top dose mostly 37.8 µM), for inactives: top-dose activity change, negative = inhibition, hits mostly inhibitors; calls by dose curve; tested in HEK293 cells; note: potency is the fitted concentration of half-maximal effect
LASV entry inh = inhibitors of Lassa virus binding or cell entry. Lassa virus pseudotype entry inhibition, cell reporter. Potency, µM (top dose mostly 37.9 µM), for inactives: top-dose activity change, negative = inhibition, actives largely listed as inhibitors. hit rate 1.2% among 300,000; calls by dose curve; tested in HEK293 cells; note: potency is the fitted concentration of half-maximal effect; nearly all actives have a fitted effect of over 50% in size
HCMV inh = human cytomegalovirus inhibition. activity change, negative = inhibition, % at 57.5 µM. AID 1259415. hit rate 4.5% among 410,000. HFF cells, HCMV-luciferase reporter, 72 h; hits give low values; in the data active = activity change below about -60%; inconclusive = no clear call, values can overlap the other calls; inactive = above about -39%
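Two compound doses tested in HFFs infected with HCMV-luciferase, MOI 1 PFU/cell, 72 h at 37C. Lysate luminescence read with OneGlo; data normalized against buffer-only and 10uM Salinomycin inhibitor controls.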
An asterisk follows results filed as active; ? = inconclusive; nt = no result shown; ! = not active in a repeat; [ ] = dose if it differs, or a comment. Unless noted, calls come from the whole dose curve; as a rule, active = well fitted curve in the direction sought with a large enough effect; inconclusive = small, poorly fitted or top-dose-only effect, or another doubt; inactive = no such curve, though single readings can be large; an effect the other way counts as inactive or inconclusive. % is set by controls: 0 for no effect and ±100 for the full control effect.

SMILES	FMDV inh	HCV inh	FBPA Giardia inh	Marburg entry inh	LASV entry inh	HCMV inh
Cc1ccc(S(=O)(=O)CC(CN2CCOCC2)N2CCOCC2)cc1 (centres undefined)	-1%	15%	6%	?	-4%	-15
NC(=O)C(c1ccc(Br)cc1)c1ccc(C(=O)c2ccccc2)cc1 (centres undefined)	-21%	10µM*	14%	?	?	-34
CC(=O)Oc1c(C)cc(O)c2ccccc12	nt	10µM*	?	-5%	nt	nt
COc1cccc(N2CCN(C(=O)CC(C)(C)CC3=NS(=O)(=O)c4ccccc4N3)CC2)c1	?	11µM*	nt	-17%[46.1 µM]	?	-72*
C=C1C/C(C)=C/CCc2cc(OS(=O)(=O)C(F)(F)F)ccc2-c2ccc(OC)c(OC)c21	nt	nt	nt	nt	nt	-1
COc1ccc(CCNC(=O)c2ccc(Cl)c(S(=O)(=O)N(C)c3ccccc3)c2)cc1	28µM*	3.5µM*	-3%	?	?	-68*
O=C(O)c1cc(-c2ccc(Cl)s2)nc2ccccc12	19%	15%	-7%	11µM*	?	-2
CC(C)(C)c1ccc(C(=O)Nc2ccc3nc(SCC(=O)N4CCCC4)sc3c2)cc1	10µM*	nt	nt	?	?	-97*
CCC(=O)N1CCc2cc(S(=O)(=O)N(C)c3cccc(C)c3)ccc21	-26%	nt	nt	3%[46.1 µM]	10%[46.1 µM]	-20
CO/N=C\[C@@H](NS(=O)(=O)c1ccc(C)cc1)[C@H](C)/C=C\CC(=O)OC	nt	nt	5%[12.9 µM]	nt	nt	nt
CC(C)Sc1nc2ccc(Br)cc2[nH]1	29%	6%	-19%	?	7%[46.1 µM]	-102*
Cn1ncc2c(N3CCC(Cc4ccccc4)CC3)ncnc21	20µM*	?	-3%	1%[46.1 µM]	-13%	?
Cc1cccc(NC(=O)CS(=O)(=O)c2nc(-c3ccccc3)cn2-c2cccc(Cl)c2)c1C	5%	nt	nt	-12%[46.1 µM]	-18%[46.1 µM]	34
CCN(CC)c1nc(Nc2ccc([N+](=O)[O-])cc2)nc(N(CC)CC)n1	-24%	11µM*	0%	nt	nt	25
O=C1CN(S(=O)(=O)c2ccccc2)C[C@H]2[C@H](c3ccc(Br)cc3)[C@H](CO)N12	nt	nt	nt	nt	nt	-24
Cc1ccc(-c2nn3c(C)nnc3s2)cc1NC(=O)c1ccc(-c2cccc(Cl)c2)o1	?	?	5%	9.2µM*	?	?
CCCCC[C@@H](C)N1C[C@H](COCc2ccccc2)Oc2cc(N3CC[C@H](N(C)C)C3)ccc2S1(=O)=O	1%	nt	nt	nt	nt	-101*
S=c1[nH]nc(-c2ccncc2)n1/N=C/C=C/c1ccccc1	23%	6%	4%	?	0%	-9
CC(=O)c1ccccc1-c1csc2ncnc(Sc3nnnn3C)c12	-17%	nt	nt	nt	nt	?
CC(C)(C)C1CCc2nc(NC(=O)Cc3ccccc3)sc2C1 (centres undefined)	38%	nt	nt	?	11%[46.1 µM]	56
COc1ccc(CNC(=O)c2ccc(Cn3c(=O)c4cccn4c4cccnc43)cc2)c(OC)c1	-21%	nt	nt	nt	-10%[46.1 µM]	-7
COc1ccc(/C=N/NC(=O)Nc2cccc3nsnc23)cc1OC	-29%	5.6µM*	-2%	15%	1%	-37
CCOc1cc(/C=C/C(=O)c2ccc(C)cc2)ccc1OCC(=O)N(C)C	?	?	-2%	?	?	-97*
O=C(CSc1nnc(NC(=O)c2ccccc2[N+](=O)[O-])s1)NC1CCCC1	16%	28%	nt	21%	16%	55
Cc1cc(N=O)no1	nt	nt	nt	nt	nt	4
SMILES	FMDV inh	HCV inh	FBPA Giardia inh	Marburg entry inh	LASV entry inh	HCMV inh
Cc1ccc(C)c(SCC(=O)Nc2cccc(S(=O)(=O)NC3=NCCCCC3)c2)c1	-10%	?	-5%	?	-8%	-30
Cc1ccccc1NC(=S)NCCc1ccc(S(N)(=O)=O)cc1	-13%	2%	4%	?	10%	-35
CC(C)c1ccc(C2Sc3ccccc3NC3=C2C(=O)c2ccccc23)cc1 (centres undefined)	7.9µM*	nt	nt	?	18%[46.1 µM]	-100*
CC(C)c1ccc(NS(=O)(=O)c2ccc3nc(-c4ccccc4)[nH]c3c2)cc1	-1%	nt	nt	?	?	-8
CC(C)c1ccc(/C=N/n2c(COc3ccccc3)n[nH]c2=S)cc1	-8%	19%	23%	?	1.6µM*	27
CCOP(=O)(OCC)c1nc(-c2ccc(OC)cc2)oc1N1CCOCC1	-2%	-7%	-3%	-5%[46.1 µM]	-26%[46.1 µM]	-4
CCN(CC)CCNCc1cc(Br)ccc1OCC(=O)NCc1ccccc1	-8%	-20%	-12%	?	-17%	-24
COc1ccc2c(c1)c1c(c(=O)n(Cc3ccccc3)c(=O)n1Cc1cccc(Cl)c1)n2C	-19%	nt	nt	nt	?	-18
COc1ccc2c(c1)-c1c(sn(-c3ccccc3)c1=S)C(C)(C)N2	?	?	-8%	-12%	-16%	?
Fc1ccc(N2CCN(c3nc4ccccc4c4nc(-c5cccnc5)nn34)CC2)cc1	-21%	nt	nt	7%[46.1 µM]	nt	-1
O=[N+]([O-])c1ccc2c(c1)C(=NO)c1cc(F)ccc1-2	-20%	?	nt	-17%	-5%	-95*
COc1cccc(-c2nc(-c3ccc4c(c3)-c3ccccc3S4(=O)=O)c(-c3ccccc3)[nH]2)c1OC	0%	?	1%	?	-11%	28
O=C(Cn1ncc2c1-c1ccccc1OC2)N1CCN(c2ccccc2F)CC1	?	nt	nt	3%[46.1 µM]	nt	-10
CNS(=O)(=O)c1cn(CC(=O)Nc2ccc(OC)cc2OC)cc1S(=O)(=O)NC	4%	nt	nt	nt	17%[46.1 µM]	0
CCN(CC(=O)Nc1ccc(OC)cc1)C(=O)c1cc(S(=O)(=O)N(C)C)ccc1N1CCCC1	-11%	11µM*	nt	5%[46.1 µM]	-1%	-35
CCn1nc(C(=O)OCC(=O)c2cc(C)n(Cc3cccs3)c2C)c2ccccc2c1=O	13%	-13%	-2%	?	6%	12
CCOC(=O)N1CCN(c2c(NCc3ccc(Cl)cc3)c(=O)c2=O)CC1	-24%	?	-2%	nt	nt	-75*
CCc1ccc(C(=O)CN2C(=O)NC3(CCCCCC3)C2=O)cc1	47%	11µM*	nt	?	0%	9
COc1ccc(CNc2ncc(-c3ccc(F)cc3)n2C)c2ccccc12	-20%	1%	?	?	-26%[46.1 µM]	-84*
COc1cc(OC)c(NC(=O)NNC(=O)C(=O)NC2CC2)cc1Cl	nt	nt	nt	nt	nt	0
